Measurements taken from PubChem BioAssay (EPA / NIEHS).
Results filed as inconclusive are left out. Activity calls are given as the source filed them. How the source made its calls, unless noted: active means hit-call score of the fitted dose curve at least 0.9, where 1 is the maximum; inactive means score below 0.9.

Experiments:
[1] = BSK_LPS_PGE2: BioMAP Diversity Plus: LPS Assay for Prostaglandin E2 (PGE2) Biomarker Activity (AID 2283082); settings: primary human HUVEC with PBMC; actives raise or lower the signal;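 on AC50: secreted prostaglandin E2 measured by ELISA in LPS-stimulated co-culture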
How it was run: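 Endpoint derived from bidirectional curve fitting versus DMSO of ELISA-measured PGE2 in LPS-stimulated human primary vascular co-culture (HUVEC with PBMC) harvested at 24 h.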

[2] = read-out: Macrophage colony-stimulating factor (MCSF), CSF1 (gene 1435); experiment: BSK_LPS_MCSF: BioMAP Diversity Plus: LPS Assay for Macrophage colony-stimulating factor (MCSF) Biomarker Activity (AID 2283083); settings: primary human HUVEC with PBMC; actives raise or lower the signal
How it was run: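 ELISA readout of M-CSF after 24 h compound exposure in a human endothelial/PBMC co-culture. Activity, in either direction, is fitted relative to DMSO vehicle.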

[3] = read-out: Tissue Factor, F3 (gene 2152); experiment: BSK_LPS_TissueFactor: BioMAP Diversity Plus: LPS Assay for Tissue Factor Biomarker Activity (AID 2283084); settings: primary human HUVEC with PBMC; actives raise or lower the signal
How it was run: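 ELISA signal for cell-surface Tissue Factor (CD142) was read 24 h after compound dosing of an LPS-stimulated human endothelial–PBMC primary co-culture. Gain or loss of signal was scored relative to DMSO.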

[4] = read-out: Tumor necrosis factor (Homo sapiens) (UniProt P01375); experiment: BSK_LPS_TNFa: BioMAP Diversity Plus: LPS Assay for Tumour Necrosis Factor alpha (TNFa) Biomarker Activity (AID 2283085); settings: primary human HUVEC with PBMC; actives raise or lower the signal
How it was run: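 Primary human vascular co-culture of HUVEC and PBMC; TNFa ELISA 24 h after treatment, analysed as increase or decrease relative to DMSO control.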

[5] = read-out: Vascular cell adhesion molecule 1 (VCAM1), VCAM1 (gene 7412); experiment: BSK_LPS_VCAM1: BioMAP Diversity Plus: LPS Assay for Vascular cell adhesion molecule 1 (VCAM1) Biomarker Activity (AID 2283086); settings: primary human HUVEC with PBMC; actives raise or lower the signal
How it was run: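 Primary human vascular co-culture (umbilical vein endothelium plus PBMC) stimulated with LPS received chemical; 24 h later VCAM-1 was read by ELISA. Overt cytotoxicity was assessed by sulforhodamine B staining of parallel cultures at the same time point.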

CD38, CD38 (gene 952) = experiment: BSK_SAg_CD38: BioMAP Diversity Plus: SAg Assay for CD38 Biomarker Activity (AID 2283087); settings: primary human HUVEC with PBMC; actives raise or lower the signal
How it was run: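 Fluorescence ELISA of cell-surface CD38 served as the read-out, with either increase or decrease fitted against DMSO controls. Cells were a human umbilical vein endothelium plus PBMC co-culture under SEB/TSST-1 stimulation, measured 24 h after dosing.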

CD40, CD40 (gene 958) = experiment: BSK_SAg_CD40: BioMAP Diversity Plus: SAg Assay for CD40 Biomarker Activity (AID 2283088); settings: primary human HUVEC with PBMC; actives raise or lower the signal
How it was run: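 Compounds were dosed onto a human primary endothelial–PBMC co-culture, and after 24 h CD40 was quantified by ELISA using a fluorescence signal. Activity in either direction was fitted relative to DMSO.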

[6] = read-out: E-selectin (Homo sapiens) (UniProt P16581); experiment: BSK_SAg_Eselectin: BioMAP Diversity Plus: SAg Assay for Eselectin Biomarker Activity (AID 2283091); settings: primary human HUVEC with PBMC; actives raise or lower the signal
How it was run: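 Co-culture: HUVEC + PBMC. Dose compound; 24 h. ELISA for E-selectin. Bidirectional fit vs DMSO.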

[7] = read-out: Monokine induced gamma interferon (MIG), CXCL9 (gene 4283); experiment: BSK_SAg_MIG: BioMAP Diversity Plus: SAg Assay for Monokine induced gamma interferon (MIG) Biomarker Activity (AID 2283092); settings: primary human HUVEC with PBMC; actives raise or lower the signal
How it was run: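 ELISA readout of MIG/CXCL9; primary human umbilical vein endothelial cells co-cultured with peripheral blood mononuclear cells; 24 h post-dose; gain/loss fit vs DMSO baseline.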

[8] = BSK_SAg_PBMCCytotoxicity: PBMC Cytotoxicity Assessment in the BioMAP Diversity Plus: SAg Assay (AID 2283093); settings: primary human HUVEC with PBMC;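 further: PBMC viability measured as Alamar Blue reduction fluorescence at 546/580 nm; fitted both ways against DMSO so a hit may be loss or gain of signal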;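 on AC50: PBMC superantigen activated with SEB plus TSST-1 one hour after compound addition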
How it was run: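 Compound added to 75,000 PBMC/well for 1 h; SEB and TSST-1 then added at 20 ng/mL final each; 90 h incubation; Alamar Blue 6 h; read 546/580 nm ex/em. Activity fitted bidirectionally relative to DMSO baseline.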

[9] = read-out: Interleukin-8 (IL8), CXCL8 (gene 3576); experiment: BSK_SAg_IL8: BioMAP Diversity Plus: SAg Assay for Interleukin-8 (IL8) Biomarker Activity (AID 2283094); settings: primary human HUVEC with PBMC; actives raise or lower the signal
How it was run: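 In this co-culture of human umbilical vein endothelium with peripheral blood mononuclear cells, IL-8 is assayed by ELISA at 24 h. DMSO serves as baseline for bidirectional curve fitting.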

[10] = BSK_SAg_Proliferation: Cell Proliferation Assessment in the BioMAP Diversity Plus: SAg Assay (AID 2283095); settings: primary human HUVEC with PBMC;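 further: relative cell number as total protein by SRB absorbance in sub-confluent culture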
How it was run: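 Readout is SRB-stained protein (560 nm) in a primary human HUVEC and PBMC co-culture; sub-confluent cultures are read at 96 h. Activity is fitted bidirectionally using DMSO as baseline.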

[11] = BSK_SAg_SRB: Viability Assessment in the BioMAP Diversity Plus: SAg Assay (AID 2283096); settings: primary human HUVEC with PBMC;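 further: cells read one day after compound addition; hits may be either gain or loss of signal compared with DMSO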
How it was run: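 Total protein by sulforhodamine B staining, 24 h after dosing, in HUVEC–PBMC co-culture; DMSO-referenced bidirectional fitting.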

[12] = biological target: human CYP19A1, CYP19A1 (gene 1588) (UniProt P11511); experiment: NVS_ADME_hCYP19A1: NovaScreen (NVS) CYP450-related Enzyme Activity (ADME) Assay for human CYP19A1 (AID 2283098; active means hit-call score of the fitted dose curve at least 0.9, where 1 is the maximum)
How it was run: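 Biochem, cell-free; recombinant enzyme + specific substrate; fluorescence intensity at 0.5 h post-dose; 10 uM duplicate primary, conc. series for actives; acetonitrile = negative control/baseline; positive and negative controls on every plate.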

CD69, CD69 (gene 969) = experiment: BSK_SAg_CD69: BioMAP Diversity Plus: SAg Assay for CD69 Biomarker Activity (AID 2283089); settings: primary human HUVEC with PBMC; actives raise or lower the signal;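 on AC50: cell surface CD69 protein quantified by ELISA with fluorescence detection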
How it was run: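 ELISA, fluorescence read-out: CD69 on human umbilical vein endothelial cell + PBMC co-culture, 24 h post-dosing. Gain or loss of signal fitted bidirectionally against DMSO baseline.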

[13] = read-out: Monocyte Chemoattractant Protein-1 (MCP1), CCL2 (gene 6347); experiment: BSK_SAg_MCP1: BioMAP Diversity Plus: SAg Assay for Monocyte Chemoattractant Protein-1 (MCP1) Biomarker Activity (AID 2283090); settings: primary human HUVEC with PBMC; actives raise or lower the signal
How it was run: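 MCP-1 levels in the endothelial–PBMC SAg co-culture were quantified by ELISA at 24 h post-dosing; both increases and decreases versus DMSO scored. Cytotoxicity monitored by SRB total protein in parallel cultures.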

[14] = biological target: human CYP2A6, CYP2A6 (gene 1548) (UniProt P11509); experiment: NVS_ADME_hCYP2A6: NovaScreen (NVS) CYP450-related Enzyme Activity (ADME) Assay for human CYP2A6 (AID 2283099; active means hit-call score of the fitted dose curve at least 0.9, where 1 is the maximum)
How it was run: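 Fluorescent substrate turnover by recombinant CYP2A6 (insect cell source), 0.5 h read. Screen: 10 uM, duplicate; threshold hits (e.g. 30% inhibition) → singleton concentration-response, top 20 uM. Positive and negative controls on every plate.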

Tumor necrosis factor (Homo sapiens), sequence (P01375 whole entry, looked up): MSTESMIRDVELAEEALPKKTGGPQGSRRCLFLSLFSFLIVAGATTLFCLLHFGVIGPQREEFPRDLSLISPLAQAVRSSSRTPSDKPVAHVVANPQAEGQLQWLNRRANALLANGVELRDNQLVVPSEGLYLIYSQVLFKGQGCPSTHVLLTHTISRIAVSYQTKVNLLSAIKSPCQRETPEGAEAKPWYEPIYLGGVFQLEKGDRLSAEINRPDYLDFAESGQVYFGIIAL
human CYP19A1, CYP19A1 (gene 1588), sequence (P11511 whole entry, looked up): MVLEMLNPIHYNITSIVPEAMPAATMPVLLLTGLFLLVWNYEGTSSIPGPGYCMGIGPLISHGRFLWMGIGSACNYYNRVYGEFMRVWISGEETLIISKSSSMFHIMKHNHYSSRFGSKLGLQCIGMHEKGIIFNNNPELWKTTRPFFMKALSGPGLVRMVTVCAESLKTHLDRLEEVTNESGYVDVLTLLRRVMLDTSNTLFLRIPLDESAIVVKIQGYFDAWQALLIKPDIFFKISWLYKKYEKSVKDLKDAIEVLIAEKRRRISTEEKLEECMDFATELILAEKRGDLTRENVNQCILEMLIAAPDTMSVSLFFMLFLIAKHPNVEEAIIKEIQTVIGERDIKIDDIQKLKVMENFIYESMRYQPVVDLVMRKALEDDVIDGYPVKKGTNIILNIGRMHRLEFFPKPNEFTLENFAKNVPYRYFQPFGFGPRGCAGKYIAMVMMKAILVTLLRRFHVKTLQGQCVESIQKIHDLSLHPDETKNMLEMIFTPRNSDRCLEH
E-selectin (Homo sapiens), sequence (P16581 whole entry, looked up): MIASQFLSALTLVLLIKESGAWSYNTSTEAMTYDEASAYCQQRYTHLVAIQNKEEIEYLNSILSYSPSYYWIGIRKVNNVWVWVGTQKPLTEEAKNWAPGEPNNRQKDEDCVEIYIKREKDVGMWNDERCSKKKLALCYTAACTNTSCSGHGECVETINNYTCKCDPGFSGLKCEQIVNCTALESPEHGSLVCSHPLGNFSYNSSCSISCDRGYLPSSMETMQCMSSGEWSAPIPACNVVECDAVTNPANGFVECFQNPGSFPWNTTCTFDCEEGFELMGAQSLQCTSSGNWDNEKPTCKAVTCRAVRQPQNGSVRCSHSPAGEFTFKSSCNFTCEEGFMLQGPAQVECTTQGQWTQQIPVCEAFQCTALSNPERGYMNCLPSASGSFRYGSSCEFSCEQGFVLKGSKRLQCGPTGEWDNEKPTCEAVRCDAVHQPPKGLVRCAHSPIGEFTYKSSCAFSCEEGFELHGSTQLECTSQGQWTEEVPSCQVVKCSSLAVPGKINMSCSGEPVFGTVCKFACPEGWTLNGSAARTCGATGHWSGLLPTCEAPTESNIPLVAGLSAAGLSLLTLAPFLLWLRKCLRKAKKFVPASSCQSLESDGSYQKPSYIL
human CYP2A6, CYP2A6 (gene 1548), sequence (P11509 whole entry, looked up): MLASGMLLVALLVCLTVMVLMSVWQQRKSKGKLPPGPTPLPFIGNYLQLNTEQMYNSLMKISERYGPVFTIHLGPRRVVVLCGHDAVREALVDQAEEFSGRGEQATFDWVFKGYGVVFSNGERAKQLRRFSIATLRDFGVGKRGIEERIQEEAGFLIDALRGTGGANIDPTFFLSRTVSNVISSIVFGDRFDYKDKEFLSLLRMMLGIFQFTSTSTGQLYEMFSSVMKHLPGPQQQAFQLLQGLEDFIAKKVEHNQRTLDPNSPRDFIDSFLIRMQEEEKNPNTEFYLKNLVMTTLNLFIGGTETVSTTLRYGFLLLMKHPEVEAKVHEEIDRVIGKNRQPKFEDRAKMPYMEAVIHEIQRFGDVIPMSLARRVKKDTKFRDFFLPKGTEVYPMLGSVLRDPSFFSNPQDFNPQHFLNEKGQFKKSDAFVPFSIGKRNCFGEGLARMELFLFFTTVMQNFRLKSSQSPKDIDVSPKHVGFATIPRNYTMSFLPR

O=C(N[C@@H](c1ccccc1)[C@@H]1CCCCN1)c1cccc(C(F)(F)F)c1Cl
AC50 [1]: 4.91 µM (active) | outcome [2]: inactive | outcome [3]: inactive | outcome [4]: inactive | AC50 [5]: 20 µM (active) | AC50 (CD38, CD38 (gene 952)): 20 µM (active) | AC50 (CD40, CD40 (gene 958)): 20 µM (active) | AC50 [6]: 12.3 µM (active) | outcome [7]: inactive | AC50 [8]: 20 µM (active) | AC50 [9]: 14.3 µM (active) | AC50 [10]: 14.4 µM (active) | AC50 [11]: 26.5 µM (active) | outcome [12]: inactive

CC(N)=O
outcome [1]: inactive | outcome [2]: inactive | outcome [3]: inactive | outcome [4]: inactive | outcome [5]: inactive | outcome (CD38, CD38 (gene 952)): inactive | outcome (CD40, CD40 (gene 958)): inactive | outcome (CD69, CD69 (gene 969)): inactive | outcome [6]: inactive | outcome [7]: inactive | outcome [9]: inactive | outcome [10]: inactive | outcome [11]: inactive | outcome [12]: inactive

Nc1nc(=S)c2[nH]cnc2[nH]1
AC50 [1]: 20 µM (active) | outcome [2]: inactive | outcome [3]: inactive | outcome [4]: inactive | outcome [5]: inactive | outcome (CD38, CD38 (gene 952)): inactive | outcome (CD40, CD40 (gene 958)): inactive | outcome [6]: inactive | outcome [7]: inactive | outcome [9]: inactive | AC50 [10]: 13.5 µM (active) | outcome [11]: inactive

CN(C)C(=O)NC1(c2ccccc2)CCN(CC[C@@]2(c3ccc(F)c(F)c3)CN(C(=O)c3ccccc3)CCO2)CC1
outcome [1]: inactive | outcome [2]: inactive | outcome [3]: inactive | outcome [4]: inactive | outcome [5]: inactive | outcome (CD38, CD38 (gene 952)): inactive | outcome (CD40, CD40 (gene 958)): inactive | outcome [13]: inactive | outcome [6]: inactive | outcome [7]: inactive | outcome [9]: inactive | AC50 [10]: 26.1 µM (active) | outcome [11]: inactive

CC1(C)C(=O)NC(=O)N1CO
AC50 [1]: 0.749 µM (active) | outcome [2]: inactive | outcome [3]: inactive | outcome [4]: inactive | outcome [5]: inactive | outcome (CD38, CD38 (gene 952)): inactive | outcome (CD40, CD40 (gene 958)): inactive | outcome [6]: inactive | outcome [7]: inactive | outcome [9]: inactive | outcome [10]: inactive | outcome [11]: inactive | outcome [14]: inactive

CCCCCCC(C=O)=Cc1ccccc1
AC50 [1]: 15.3 µM (active) | outcome [2]: inactive | outcome [3]: inactive | AC50 [4]: 30.1 µM (active) | AC50 [5]: 29.7 µM (active) | AC50 (CD38, CD38 (gene 952)): 33.4 µM (active) | AC50 (CD40, CD40 (gene 958)): 32 µM (active) | AC50 (CD69, CD69 (gene 969)): 31 µM (active) | AC50 [6]: 34.4 µM (active) | AC50 [7]: 31.5 µM (active) | AC50 [8]: 31 µM (active) | AC50 [9]: 29.8 µM (active) | AC50 [10]: 34.9 µM (active) | AC50 [11]: 35.3 µM (active) | outcome [12]: inactive

c1ccc2occc2c1
outcome [1]: inactive | outcome [2]: inactive | outcome [3]: inactive | outcome [4]: inactive | outcome [5]: inactive | outcome (CD38, CD38 (gene 952)): inactive | outcome (CD40, CD40 (gene 958)): inactive | outcome [13]: inactive | outcome [6]: inactive | outcome [7]: inactive | outcome [9]: inactive | outcome [10]: inactive

CO[C@@H]1COCC[C@@H]1N[C@@H]1CC[C@@](C(=O)N2CCc3ncc(C(F)(F)F)cc3C2)(C(C)C)C1
outcome [1]: inactive | outcome [2]: inactive | outcome [3]: inactive | outcome [4]: inactive | outcome [5]: inactive | outcome (CD38, CD38 (gene 952)): inactive | outcome (CD40, CD40 (gene 958)): inactive | outcome [6]: inactive | outcome [7]: inactive | outcome [8]: inactive | outcome [9]: inactive | outcome [10]: inactive | outcome [11]: inactive

C=CCc1ccc(OC)c(OC)c1
outcome [1]: inactive | outcome [2]: inactive | outcome [3]: inactive | AC50 [4]: 11 µM (active) | outcome [5]: inactive | outcome (CD38, CD38 (gene 952)): inactive | outcome (CD40, CD40 (gene 958)): inactive | outcome [6]: inactive | outcome [7]: inactive | outcome [8]: inactive | outcome [9]: inactive | outcome [10]: inactive | outcome [14]: inactive
